Screens deposited in PubChem BioAssay by National Center for Advancing Translational Sciences (NCATS).
Most compounds without a hit are left out; they make up all but 11% or so of the library.
BAZ2B inh: blocks human BAZ2B; Potency, µM (highest dose often 114 µM), inactives show top-dose activity change, negative = inhibition, actives largely listed as inhibitors; AID 504333; 360,000 compounds, 4.4% hits; AlphaScreen BAZ2B-H3K14Ac peptide displacement; Q9UIF8; further: on the % scale 0 is the no-effect control and ±100 the full control effect; nearly all actives have a fitted effect of over 60% in size
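AlphaScreen displacement: compounds (up to 110uM) incubated 30 min at room temperature with a preformed 50 nM BAZ2B/50 nM biotinylated H3K14Ac peptide complex in PBS pH 7.4 with Tween-20. Donor and acceptor beads at 10 ug/mL final added, 20 min light-protected before reading.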
HP1b binding inh: blocks HP1-beta chromodomain binding to methylated histone tails. P83916. AlphaScreen HP1-beta / biotin-H3K9me3 peptide binding. Potency, µM (titrated, usually from 114 µM), for the others: at the top dose activity change, negative = inhibition, usual class: inhibitors. 390,000 compounds, 0.56% hits. AID 540317; further: nearly all actives have a fitted effect of over 70% in size
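AlphaScreen: HP1-beta (50 nM) preformed 30 min with biotin-H3(1-18)K9me3 peptide (50 nM) in PBS pH 7.4, 0.01% Tween-20. Compound added for 30 min at RT, then streptavidin donor/nickel chelate acceptor beads (10 ug/mL) for 30 min.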
L3MBTL1 inh: L3MBTL1 (human) inhibition; Q9Y468; AlphaScreen L3MBTL1–H3K9me1 peptide binding; Potency, µM (doses to about 57.1 µM), for inactives: at the highest dose activity, negative = inhibition, actives largely listed as inhibitors; 230,000 compounds, 0.66% hits; further: on the % scale 0 is the no-effect control and ±100 the full control effect; nearly all actives have a fitted effect of over 60% in size
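Read-out is AlphaScreen signal from streptavidin donor and nickel chelate acceptor beads (10 ug/mL final each) bridging L3MBTL1 (50 nM) and biotinylated K9-monomethylated H3(1-15) peptide (75 nM), after 30 min compound exposure at room temperature.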
G9a block: inhibitors of human histone lysine methyltransferase G9a | G9a H3K9 monomethylation, AlphaScreen, 2 h | AID 504332 | Potency, µM (top dose mostly 102 µM), without a hit: at the top dose activity, negative = inhibition, usual class: inhibitors | Q96KQ7 | 350,000 compounds, 8.8% hits; further: on the % scale 0 is the no-effect control and ±100 the full control effect; nearly all actives have a fitted effect of over 75% in size
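Chemiluminescent proximity detection of H3K9 monomethylation, read after 10 min bead incubation in the dark. Reaction: 20 nM G9a, 500 nM biotin-H3K9 peptide, 20 uM SAM cofactor, 2 h, room temperature, following 15 min enzyme-compound preincubation.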
JMJD2A Tudor: JMJD2A Tudor domain (human) inhibition | O75164 | AlphaScreen JMJD2A-Tudor / H3K4me3 peptide binding | Potency, µM (highest dose often 114 µM), inactives show at the top dose activity change, negative = inhibition, hits mostly inhibitors | 390,000 compounds, 4.4% hits | AID 504339; further: on the % scale 0 is the no-effect control and ±100 the full control effect; nearly all actives have a fitted effect of over 50% in size
Target sequence (O75164 whole entry, looked up, the tested form may be a part): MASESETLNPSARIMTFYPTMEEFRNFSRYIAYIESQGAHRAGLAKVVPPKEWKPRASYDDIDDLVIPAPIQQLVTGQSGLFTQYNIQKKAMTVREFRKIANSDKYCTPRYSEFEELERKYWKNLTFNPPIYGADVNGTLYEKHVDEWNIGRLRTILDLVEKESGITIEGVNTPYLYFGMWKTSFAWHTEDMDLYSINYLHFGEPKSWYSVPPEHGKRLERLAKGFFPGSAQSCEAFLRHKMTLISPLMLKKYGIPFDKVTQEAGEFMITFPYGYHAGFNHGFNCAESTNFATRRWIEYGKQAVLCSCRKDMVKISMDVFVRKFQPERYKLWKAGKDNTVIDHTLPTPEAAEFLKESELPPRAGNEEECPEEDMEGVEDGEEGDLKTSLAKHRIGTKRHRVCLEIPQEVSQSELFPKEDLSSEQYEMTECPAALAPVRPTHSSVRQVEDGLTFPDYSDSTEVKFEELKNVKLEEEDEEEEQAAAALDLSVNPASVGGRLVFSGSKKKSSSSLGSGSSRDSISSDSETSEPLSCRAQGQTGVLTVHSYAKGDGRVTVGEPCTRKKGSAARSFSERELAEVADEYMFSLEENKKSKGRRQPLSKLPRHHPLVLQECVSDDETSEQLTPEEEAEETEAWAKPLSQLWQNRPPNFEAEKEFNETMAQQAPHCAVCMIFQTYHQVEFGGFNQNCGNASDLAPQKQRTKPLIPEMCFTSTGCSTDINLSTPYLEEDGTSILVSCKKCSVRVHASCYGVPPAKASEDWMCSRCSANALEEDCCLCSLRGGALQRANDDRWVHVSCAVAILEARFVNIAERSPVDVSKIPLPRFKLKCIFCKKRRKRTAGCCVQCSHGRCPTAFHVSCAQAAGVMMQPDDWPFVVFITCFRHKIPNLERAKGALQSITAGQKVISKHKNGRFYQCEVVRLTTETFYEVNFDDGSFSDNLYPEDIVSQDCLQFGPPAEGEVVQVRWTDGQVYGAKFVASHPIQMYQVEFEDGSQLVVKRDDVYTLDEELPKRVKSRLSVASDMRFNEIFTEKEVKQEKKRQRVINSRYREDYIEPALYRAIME
An asterisk follows results filed as active; [ ] = dose if it differs, or a comment. The call rests on the fitted dose curve; in most records, active means well fitted inhibition curve with a large enough effect; inconclusive means small, poorly fitted or top-dose-only effect; inactive means no such curve, though single readings can be large or run the other way. Potency means the concentration at half of the fitted maximal effect.

How did CCOC(=O)N1CCN(S(=O)(=O)c2ccc(C(=O)N(CCN(C)C)c3nc4c(C)cccc4s3)cc2)CC1 do in these assays?
BAZ2B inh: inconclusive; HP1b binding inh: -6%; G9a block: 45µM*; JMJD2A Tudor: inconclusive

How did C=CCn1c(CCC(O)CCCCC)n[nH]c1=S (configuration not stated) do in these assays?
BAZ2B inh: 4%; HP1b binding inh: 3%; L3MBTL1 inh: 7%; G9a block: 7.1µM*; JMJD2A Tudor: 18µM*

What do the screens show for `CCOC(=O)c1c(C)[nH]c(C)c1S(=O)(=O)N(C)CC(=O)Nc1cc(Cl)ccc1C`?
BAZ2B inh: -12%; HP1b binding inh: 21%; G9a block: -8%[59 µM]; JMJD2A Tudor: -15%

How did Cc1ccc(Nc2c(-c3c[nH]c4ccccc34)nc3ccccn23)cc1 do in these assays?
BAZ2B inh: 18µM*; HP1b binding inh: inconclusive; G9a block: 28µM*; JMJD2A Tudor: 22µM*

How did O=C(NNc1ccc(-c2csnn2)cc1)c1ccccc1C(F)(F)F do in these assays?
BAZ2B inh: 0%; HP1b binding inh: 25%; L3MBTL1 inh: 7%; G9a block: 28µM*; JMJD2A Tudor: -9%

What do the screens show for `Cc1[nH]c2ccc(C(=O)OC(C)C(=O)N(C)c3ccccc3)cc2c1C` (configuration not stated)?
BAZ2B inh: 50µM*; HP1b binding inh: inconclusive; L3MBTL1 inh: -2%; G9a block: 1%[0.501 µM]; JMJD2A Tudor: inconclusive

What do the screens show for `CC(=O)NC1C(=O)N(CCc2ccccc2)c2ccccc21` (configuration not stated)?
BAZ2B inh: 0%; HP1b binding inh: 37%; L3MBTL1 inh: -7%; G9a block: inconclusive; JMJD2A Tudor: -17%

What do the screens show for `CC(=O)Nc1ccc(S(=O)(=O)NCC(=O)OCC(=O)N2CCN(c3ccccc3)CC2)cc1`?
BAZ2B inh: -27%; HP1b binding inh: 28%; L3MBTL1 inh: 4%; G9a block: 50µM*; JMJD2A Tudor: -21%

What do the screens show for `CN(CC(=O)Nc1ccccc1Cl)C1CCCCC1`?
BAZ2B inh: 16%; HP1b binding inh: 34%; L3MBTL1 inh: 6%; G9a block: 29%; JMJD2A Tudor: 20%

What do the screens show for `C/C=C\C=C/C(=O)Nc1cccc(C2=NOC3(C2)C[C@@H](C(N)=O)N(C(=O)/C=C/CC)C3)c1` (some centres not stated)?
BAZ2B inh: -17%; HP1b binding inh: inconclusive; G9a block: inconclusive; JMJD2A Tudor: inconclusive

What do the screens show for `O=C(CSc1nc(-c2ccc(F)cc2)cs1)NC(=O)NCc1ccco1`?
BAZ2B inh: 50µM*; HP1b binding inh: 4%; L3MBTL1 inh: -25%; G9a block: -16%[59 µM]; JMJD2A Tudor: inconclusive

How did Cc1ccc(S(=O)(=O)c2cn(Cc3ccccc3F)c3cc4c(cc3c2=O)OCO4)cc1 do in these assays?
BAZ2B inh: 2%; HP1b binding inh: 46%; G9a block: -2%[59 µM]; JMJD2A Tudor: -6%

What do the screens show for `O=C(CCSCCc1ccccn1)Nc1ccc(Cl)cc1`?
BAZ2B inh: 0%; HP1b binding inh: 39%; G9a block: 5%[59 µM]; JMJD2A Tudor: 0%

Results for CCOc1ccccc1Nc1nc(-c2ccc(C)cc2)c(CC(=O)O)s1 ?
BAZ2B inh: -9%; HP1b binding inh: 34%; G9a block: 7.9µM*; JMJD2A Tudor: -17%

What do the screens show for `CC(NC(=O)Nc1ccc([N+](=O)[O-])cc1)C(c1ccccc1)N1CCOCC1` (configuration not stated)?
BAZ2B inh: 16%; HP1b binding inh: 11%; L3MBTL1 inh: -10%; G9a block: 40µM*; JMJD2A Tudor: -28%

What do the screens show for `COc1ccc(NC(=O)CSc2nc3c(oc4ccccc43)c(=O)n2-c2ccc(C)c(C)c2)cc1`?
BAZ2B inh: -6%; HP1b binding inh: 10%; G9a block: -6%[59 µM]; JMJD2A Tudor: -11%

What do the screens show for `COc1ccc(OC)c(NC(=O)N2CCC3(CC2)Oc2ccccc2C(=O)N3Cc2ccccc2F)c1`?
BAZ2B inh: -35%; HP1b binding inh: -8%; G9a block: inconclusive; JMJD2A Tudor: inconclusive

How did COc1ccc2[nH]c(=O)c(-c3nnn(-c4ccc(Cl)nc4)n3)cc2c1 do in these assays?
HP1b binding inh: 4%; JMJD2A Tudor: 50µM*
